The source made the active and inactive calls. How the calls were made is not given here.
Assay: C difficile toxins, biochemical counterscreen, UDPG substrate absence, confirmatory dose response (AID 720650)
Conditions: series mostly up to 19.5 µM; activity change, negative = inhibition: at the top concentration

Row | SMILES | activity change, negative = inhibition | AC50
1 | CC1(C)OC2C(O1)[C@@H](CO)O[C@H]2n1cnc2c(N)ncnc21 (some centres undefined) | 0.905% (inactive) | –
2 | CCCCCCCN1C(N(C)C)=NC[C@@H]1Cc1ccccc1 | -10.6% (inactive) | –
3 | COc1ccc(Cl)cc1NC(=O)Cn1c(NCCO)nc2ccccc21 | -8.47% (inactive) | –
4 | COc1ccc(/C=C\c2onc(C)c2S(=O)(=O)N2CCC(C(=O)NCc3ccco3)CC2)cc1 | -7.32% (inactive) | –
5 | COc1ccc(NC(=O)Nc2nc(C)cc(C)n2)c(OC)c1 | -12.3% (inactive) | –
6 | C[C@@H]1C=C[C@](Cc2ccccc2)(C(=O)NCC2CC2)N1C(=O)c1ccccc1 | -3.34% (inactive) | –
7 | Cc1nc(-c2ccccn2)nc(SCC(=O)c2ccc(F)cc2)c1Cl | -7.34% (inactive) | –
8 | O=C(COc1cccc(C(F)(F)F)c1)N1CCN(c2ccc(O)cc2)CC1 | 10.8% (inactive) | –
9 | COc1ccccc1N1CC(O)=C(c2nc3ccccc3s2)C1=N | – | > 39 µM (inactive)
10 | COc1ccc(/C=C2\CCCCC2=O)cc1 | -1.74% (inactive) | –
11 | COc1cccc(C(=O)C2CCCN(Cc3ccc(F)cc3)C2)c1 (centres undefined) | 11.8% (inactive) | –
12 | Oc1ccc(/C=N/N2CCN(c3ccccn3)CC2)cc1 | – | 15 µM (active)
13 | COc1ccc(C(=O)NC(CC(=O)O)c2cc([N+](=O)[O-])ccc2Cl)c(SC)c1 (centres undefined) | 8.05% (inactive) | –
14 | O=C(C[C@@H]1CC[C@H]2[C@@H](COC[C@H](O)CN2C(=O)c2ccccn2)O1)NC1CCC1 | -6.78% (inactive) | –
15 | CCC(=O)Nc1ccc2c(c1)OC[C@H](C)N(C(=O)NC(C)C)C[C@H](C)[C@H](OC)CN(C)C2=O | -3.05% (inactive) | –
16 | Cc1ccc(-c2csc(NC(=O)/C=C/c3ccco3)c2C(=O)O)cc1 | -19.9% (inactive) | –
17 | Cc1ccc2ccc[n+](Cc3ccccc3)c2c1 | -7.71% (inactive) | –
18 | C/C(=N\NC(N)=S)c1ccc2c(c1)OCCO2 | -8.65% (inactive) | –
19 | COc1ccc(/C=C/c2onc(C)c2S(=O)(=O)N2CCC(C(=O)N3CCCCCC3)CC2)cc1 | 6.66% (inactive) | –
20 | CCOc1ccccc1/C=C/c1onc(C)c1S(=O)(=O)N1CCC(C(=O)N(CC)CC)CC1 | -11.7% (inactive) | –

Row | SMILES | activity change, negative = inhibition | AC50
21 | COc1ccc(C(=O)/C=C/c2ccc(O)cc2)c2c1CC(O)C(C)(C)O2 (centres undefined) | -8.07% (inactive) | –
22 | CCNC(=O)C[C@H]1CC[C@@H]2[C@@H](COc3ccc(NC(=O)c4cccc(OC)c4)cc3C(=O)N2C)O1 | – | > 39 µM (inactive)
23 | Cc1nn2cc(-c3cccc(Cl)c3)cnc2c1Br | -5.76% (inactive) | –
24 | CCOC(=O)C(=O)NNc1ccc(Cl)cc1 | – | 0.594 µM (active)
25 | Cc1ccc(C(=O)Nc2scc(-c3ccccc3)c2C(=O)O)cc1 | – | 9.56 µM (active)
26 | COc1ccc(C2=NS(=O)(=O)N(C)C(C(=O)N3CCOCC3)=C2)cc1 | 6.56% (inactive) | –
27 | CCCCn1c(CN2CCN(C(=O)c3ccco3)CC2)nc2c1c(=O)n(C)c(=O)n2C | -3.65% (inactive) | –
28 | Cc1onc(-c2c(F)cccc2Cl)c1C(=O)Nc1nnc(C(F)(F)F)s1 | -11.9% (inactive) | –
29 | O=C(Cc1ccccc1)NNC(=S)NC(=O)c1cccnc1 | – | > 39 µM (inactive)
30 | O=C(CSc1nc2cc(Cl)ccc2s1)c1ccco1 | – | > 39 µM (inactive)
31 | CCOc1cc(NC(=S)NCC2CCCO2)c(OCC)cc1NC(=O)c1ccc(F)cc1 (centres undefined) | -2.79% (inactive) | –
32 | Cc1ccc(CNCCCn2cnc(C(=O)Nc3ccc(C)c(C)c3)n2)o1 | 3.86% (inactive) | –
33 | O=C(CC(c1ccccc1)c1ccccc1)Nc1ccc(O)cc1 | – | 13.4 µM (active)
34 | CC1(C)O[C@@H]2[C@H](O1)[C@@H](COS(=O)(=O)O)O[C@H]2n1c(=S)[nH]c2c(=O)[nH]c(N)nc21 | -22.6% (inactive) | –
35 | O=C(O)c1cc(S(=O)(=O)Nc2ccc3cn[nH]c3c2)ccc1Cl | 11.7% (inactive) | –
36 | COc1cc(O)ccc1C(=O)CCc1ccc(O)cc1 | – | 10.7 µM (active)
37 | COc1ccc2nccc(/C=C/c3ccnc4ccc(OC)cc34)c2c1 | -16% (inactive) | –
38 | COc1cc(/C=C/C(=O)OCC(=O)NCc2ccco2)ccc1O | -18.6% (inactive) | –
39 | CCOc1ccccc1/C=C/c1onc(C)c1S(=O)(=O)N1CCC(C(=O)NC(C)(C)C)CC1 | -3.36% (inactive) | –

From PubChem BioAssay AID720650 (Broad Institute, 2013)
